# Screening results: PubChem, Emory University Molecular Libraries Screening Center
# This excerpt belongs to a sample that is enriched for hits.
# 14-3-3 PPI: modulators of human 14-3-3 gamma - Raf peptide interaction | actives 0.19% (n = 160,000) | P61981 | AID 422 | FP, 14-3-3gamma / TMR-pS259-Raf peptide binding | inhibition, % at 40 µM; in the data active = inhibition above about 30%;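 also: 0% = protein plus tracer without compound and 100% = blank with tracer alone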
# Target sequence (P61981 whole entry, looked up): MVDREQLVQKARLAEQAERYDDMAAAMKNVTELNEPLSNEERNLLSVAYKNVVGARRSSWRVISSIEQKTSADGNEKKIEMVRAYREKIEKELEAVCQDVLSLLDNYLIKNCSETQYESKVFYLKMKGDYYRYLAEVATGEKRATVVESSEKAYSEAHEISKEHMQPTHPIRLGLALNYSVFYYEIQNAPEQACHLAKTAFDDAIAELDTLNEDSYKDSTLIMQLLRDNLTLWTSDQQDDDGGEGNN
# The depositor's hits bear a star; + = active, no number; ! = a repeat was not active.
SMILES,14-3-3 PPI
Cc1nc(N=Nc2ccc(C(=O)O)cc2)c(COP(=O)(O)O)c(C=O)c1O,69*
O=C(Nc1ccc(S(=O)(=O)N2CCc3ccccc32)cc1)c1ccc(-c2ccccc2)cc1,-112
CCCc1ccc(O)c(N=Cc2cc(Br)cc(OC)c2O)c1,85*
Cn1ccnc1SCC(=O)c1ccc(Cl)cc1,8
Cc1ccc(O)c(N=Cc2ccc(OCc3ccccc3)cc2)c1,-19
Cc1c(C(=O)NCc2ccccn2)oc2ccc(S(=O)(=O)N3CCC(C)CC3)cc12,63*
COc1ccc2nc(NC(=O)COC(=O)c3ccccc3Br)sc2c1,-8
CC1(C)CC(=O)C=C(N2CCN(C3=CC(=O)CC(C)(C)C3)CC2)C1,0
O=C(NCc1ccccn1)c1cc(S(=O)(=O)N2CCOCC2)ccc1F,114*
CCCc1nc2sc3c(Cl)ncnc3c2c2c1COC(C)(C)C2,-25
NC(=O)c1c(NC(=O)c2ccccc2Cl)sc2c1CCCC2,4
COc1ccc(S(=O)(=O)N2CCC(C(N)=O)CC2)cc1C,-5
COC(=O)CSc1ccc2c3c(cccc13)C(=O)c1ccccc1-2,20
CC(=O)Nc1cc(C(=O)NC2CCCc3ccccc32)ccc1Sc1ccc(Cl)cc1 (stereo unspecified),-5
CCOc1ccc2[nH]c(=O)c(CN(C(=O)N3CCOCC3)C3CC3)cc2c1,-7
O=C(Nc1ccc(-c2nc3cc(NC(=O)c4ccc([N+](=O)[O-])cc4)ccc3o2)cc1)c1ccc([N+](=O)[O-])cc1,-6
O=C(CN1CCN(Cc2ccc(F)cc2)C1=O)NCc1ccccc1Cl,-10
NC(=O)c1ccc(N2CCCCC2)c(N2C(=O)C3C4C=CC(C4)C3C2=O)c1 (stereo unspecified),2
CN(C)CCCN1C(=O)C(=O)/C(=C(/O)c2ccccc2)C1c1ccccc1 (stereo unspecified),3
COCCCNC(=O)CN1C(=O)c2ccccc2C1=O,-2
O=C1C(=O)N(CCN2CCOCC2)C(c2cccs2)/C1=C(\O)c1ccc(Cl)cc1 (stereo unspecified),-23
COc1ccc(NC(=O)C(c2ccccc2)N(C)C(=O)Cc2cccs2)cc1 (stereo unspecified),-13
CC1=C(C(=O)OCCOc2ccccc2)C(c2cccc([N+](=O)[O-])c2)NC(=O)N1 (stereo unspecified),34*
CCCN1CCN(C(=O)c2sc3ncn(CC(=O)N4CCCCC4C)c(=O)c3c2C)CC1 (stereo unspecified),-3
OC(Cn1ccnc1)c1ccccc1 (stereo unspecified),-8
SMILES,14-3-3 PPI
Nc1cc(C(=O)c2ccccc2)c(N)c2c1C(=O)c1ccccc1C2=O,-26
N#Cc1c(N=Cc2ccc(Cl)c([N+](=O)[O-])c2)sc2c1CCCC2,-8
CS(=O)(=O)Nc1ccc(C2=NN(S(C)(=O)=O)C(c3ccc(F)cc3)C2)cc1 (stereo unspecified),-176
Cc1c(Cl)c(C)c([N+](=O)[O-])c(O)c1C=Nc1cccc(C(=O)O)c1,19
Cc1ccc(N2C(=O)c3cccc4c(Cl)ccc(c34)C2=O)cc1,-35
Cc1ccccc1NC(=NS(=O)(=O)c1ccc(Cl)cc1)c1ccccc1,3
O=C(Nc1ccccn1)C(NS(=O)(=O)c1ccc(Br)s1)c1ccccc1 (stereo unspecified),-26
CC1=C(C(=O)OC(C)C)C(c2ccc(F)cc2)C(C(=O)OC(C)C)=C(C)N1,-1
Cc1cccn2cc(-c3cccc(NC(=O)c4cc5ccccc5oc4=O)c3)nc12,-5
CCCSc1nnc2c(n1)OC1(CCCC1)Nc1ccc(Br)cc1-2,-58
Cc1nc2c(C(=O)n3ccnc3)cnn2c(C)c1Cc1ccccc1Cl,-30
CCCn1cnc2sc(C(=O)Nc3ccc(Oc4ccc(Cl)cc4)cc3)c(C)c2c1=O,-11
COc1ccc(C(=O)Nc2cccnc2)cc1OC,47*
Cc1cccc(NC(=O)c2ccc(N3CC4CC(C3)c3cccc(=O)n3C4)c(NC(=O)c3ccc(F)cc3)c2)n1 (stereo unspecified),-1
COc1ccc2c(c1)c(C=Cc1nc3ccccc3c(=O)n1-c1cccc(C)c1)c(C)n2C,-63
O=C(CCN1C(=O)c2ccccc2C1=O)NCc1ccncc1,-1
Cc1ccc(NC(=O)C(=O)NCc2ccccc2)cc1,5
N#Cc1c(N=Cc2ccc([N+](=O)[O-])cc2)sc2c1CCC2,135*
CCS(=O)(=O)N1N=C(c2ccc(NS(C)(=O)=O)cc2)CC1c1ccc(F)cc1 (stereo unspecified),92*
CCC(C)OC(=O)C1=C(C)NC2=C(C(=O)CC(c3ccccc3)C2)C1c1cccc2ccccc12 (stereo unspecified),19
O=C(O)C1CCCN1S(=O)(=O)c1ccc(F)cc1 (stereo unspecified),-6
CCOC(=O)c1ccc(N2C(=S)NC3CC2(C)Oc2c(OC)cccc23)cc1 (stereo unspecified),6
CNC(=O)c1ccc(CNS(=O)(=O)c2ccc(C)cc2)cc1,3
CCOc1cccc(C2Nc3ccccc3-c3nnc(SC)nc3O2)c1OC (stereo unspecified),-1
Cc1c(C)c2cc(Cl)c(O)c(CN3CCN(C)CC3)c2oc1=O,1
SMILES,14-3-3 PPI
Cc1cc([N+](=O)[O-])ccc1NC(=O)c1ccc(F)cc1,4
O=C(CN1C(=O)c2ccc([N+](=O)[O-])cc2C1=O)Nc1ccccc1[N+](=O)[O-],3
COc1ccc(-c2nc(CSCC(=O)N3CCC(C(N)=O)CC3)c(C)o2)cc1OC,3
Cc1nnc2n1C(C)(C)Cc1ccccc1-2,0
CN1CCc2c(sc(/N=C/c3ccco3)c2C(N)=O)C1,48*
COc1ccc(Cl)cc1S(=O)(=O)N1CCN(CC(N)=O)CC1,-3
O=C1c2cccc3c(NCCCO)ccc(c23)C(=O)N1CCCO,+
CCC1=NCC(=O)Nc2ccc(Cl)cc21,-7
C=Cc1c(C)c2cc3[nH]c(cc4nc(cc5nc(cc1[nH]2)C(C)=C5CCC(=O)O)C(CCC(=O)O)=C4C)c(C)c3C=C,+
CCc1cccc(N=Cc2c(O)c(C(=O)Nc3ccccc3)cc3ccccc23)c1,6
CC1CC(C)(C)Nc2ccc(OC(=O)C(C)N3C(=O)c4ccccc4C3=O)cc21 (stereo unspecified),-4
COc1ccc(-c2nc(CSCC(=O)NCC3CCCO3)c(C)o2)cc1OC (stereo unspecified),-3
CCC(C)OC(=O)C(C)Oc1ccc2c3c(c(=O)oc2c1C)CCC3 (stereo unspecified),-1
CCCCOC(=O)N1CCOCCOCCN(C(=O)OCCCC)CCOCCOCC1,0
Cc1cccc(N=Cc2c(O)c(C(=O)Nc3ccccc3C)cc3ccccc23)c1,-16
CCCOc1c(Br)cc(C2C3=C(CCCC3=O)N(CC)C3=C2C(=O)CCC3)cc1OCC,-10
O=C(O)c1cc(N2Cc3ccccc3C2)ccc1O,81*
Cc1ccc(Nc2ccc3c4c(cc(=O)n3C)-c3ccccc3C(=O)c24)cc1,-160
Cc1ccc(CNC(=O)c2ccc(CNS(=O)(=O)c3ccc(C)cc3)cc2)cc1,-6
